The record followed here is PubChem BioAssay (EPA / NIEHS).

Assay [1] deals with Retinoic acid receptor RXR-alpha (Homo sapiens) (UniProt P19793). The assay can be described thus: ATG_RXRa_TRANS: Attagene TRANS-FACTORIAL HepG2 Assay for human Retinoid X Receptor alpha (RXRa) (AID 2283012; active means hit-call score of the fitted dose curve at least 0.9, where 1 is the maximum). The method in brief: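 Cells (HepG2) carried transiently transfected GAL4-responsive reporter units. Following a 24 h chemical incubation, reporter mRNA induction was read via RT-PCR fragment analysis; DMSO served as negative control and baseline.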
Sequence of Retinoic acid receptor RXR-alpha (Homo sapiens) (P19793 whole entry, looked up, the tested form may be a part): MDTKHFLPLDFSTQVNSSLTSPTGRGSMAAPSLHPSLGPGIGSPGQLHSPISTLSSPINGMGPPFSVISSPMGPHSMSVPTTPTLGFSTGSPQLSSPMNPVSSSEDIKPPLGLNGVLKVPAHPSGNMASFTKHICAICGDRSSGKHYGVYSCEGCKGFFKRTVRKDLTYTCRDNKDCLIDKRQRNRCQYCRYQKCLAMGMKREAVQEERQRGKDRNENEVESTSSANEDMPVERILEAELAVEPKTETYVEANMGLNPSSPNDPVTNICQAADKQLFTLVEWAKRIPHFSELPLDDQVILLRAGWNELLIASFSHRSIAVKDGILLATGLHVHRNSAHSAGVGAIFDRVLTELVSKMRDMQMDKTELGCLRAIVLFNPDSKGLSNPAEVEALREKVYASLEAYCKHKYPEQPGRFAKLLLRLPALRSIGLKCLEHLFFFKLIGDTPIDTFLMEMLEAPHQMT

The target of assay [2] is human Retinoid X Receptor beta (RXRb), RXRB (gene 6257) (UniProt P28702). In words: ATG_RXRb_TRANS: Attagene TRANS-FACTORIAL HepG2 Assay for human Retinoid X Receptor beta (RXRb) (AID 2283013; active means hit-call score of the fitted dose curve at least 0.9, where 1 is the maximum). The gist of the method:
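Multiplexed TRANS reporter assay in HepG2; 24 h dosing; reporter mRNA by RT-PCR/CE fluorescence; gain-of-signal relative to DMSO.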

For assay [3], the target named is human Thyroid Receptor alpha (THRa1), THRA (gene 7067) (UniProt P10827). The assay can be described thus: ATG_THRa1_TRANS: Attagene TRANS-FACTORIAL HepG2 Assay for human Thyroid Receptor alpha (THRa1) (AID 2283014; active means hit-call score of the fitted dose curve at least 0.9, where 1 is the maximum). The method in brief:
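First, HepG2 cells receive multiple GAL4-UAS reporter units and the chimeric receptor. They are then dosed for 24 h, after which RNA is reverse-transcribed, amplified, labelled, HpaI-cut and sized by capillary electrophoresis; gain relative to DMSO is scored.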

Read-out in assay [4]: E-selectin (Homo sapiens) (UniProt P16581)
The assay can be described thus: BSK_3C_Eselectin: BioMAP Diversity Plus: 3C Assay for Eselectin Biomarker Activity (AID 2283015).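 On outcome: cell surface E-selectin protein quantified by ELISA 24 h after dosing.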 To be noted: primary human endothelial cells (HUVEC); actives raise or lower the signal. The method in brief: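 Human vascular endothelium from umbilical vein is exposed to test chemicals for 24 h. E-selectin levels are read by ELISA and compared with DMSO controls.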

Read-out in assay [5]: Interleukin-1 alpha (IL1a), IL1A (gene 3552)
In words: BSK_BE3C_IL1a: BioMAP Diversity Plus: BE3C Assay for Interleukin-1 alpha (IL1a) Biomarker Activity (AID 2283016). To be noted: primary human bronchial epithelial cells; actives raise or lower the signal. The method in brief: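 Cultures of primary human bronchial epithelial cells receive test chemical. After 24 h, IL-1a is quantified by ELISA, while parallel wells are fixed in TCA and SRB-stained for total protein. Changes in either direction are fitted relative to DMSO.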

Read-out in assay [6]: Monocyte Chemoattractant Protein-1 (MCP1), CCL2 (gene 6347)
In words: BSK_3C_MCP1: BioMAP Diversity Plus: 3C Assay for Monocyte Chemoattractant Protein-1 (MCP1) Biomarker Activity (AID 2283017). The conditions noted are these: primary human endothelial cells (HUVEC); actives raise or lower the signal. The method in brief:
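Endothelial cells from human umbilical vein are dosed with chemical, cultured 24 h, then assayed for MCP-1 by ELISA; both increases and decreases are modelled against DMSO controls.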

Read-out in assay [7]: Monocyte Chemoattractant Protein-1 (MCP1), CCL2 (gene 6347)
The assay can be described thus: BSK_4H_MCP1: BioMAP Diversity Plus: 4H Assay for Monocyte Chemoattractant Protein-1 (MCP1) Biomarker Activity (AID 2283018). The conditions noted are these: primary human endothelial cells (HUVEC); actives raise or lower the signal. The method in brief:
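Readout: MCP-1 ELISA on compound-treated HUVEC, sampled 24 h post-dosing. Baseline and negative control DMSO; bidirectional fit. Overt toxicity checked alongside by sulforhodamine B protein staining at time of biomarker measurement.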

Read-out in assay [8]: Human Leukocyte Antigen - DR isotype (HLADR), HLA-DRA (gene 3122)
The assay can be described thus: BSK_3C_HLADR: BioMAP Diversity Plus: 3C Assay for Human Leukocyte Antigen - DR isotype (HLADR) Biomarker Activity (AID 2283019).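 On outcome: ELISA of cell-surface HLA-DR on HUVEC 24 h after dosing.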 The conditions noted are these: primary human endothelial cells (HUVEC); actives raise or lower the signal. The gist of the method: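 Endothelial cells from human umbilical vein are treated with test chemical; after 24 h, HLA-DR levels are measured by ELISA. Data are fitted in both directions using DMSO as the baseline.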

Read-out in assay [9]: Interleukin-8 (IL8), CXCL8 (gene 3576)
In words: BSK_3C_IL8: BioMAP Diversity Plus: 3C Assay for Interleukin-8 (IL8) Biomarker Activity (AID 2283020). To be noted: primary human endothelial cells (HUVEC); actives raise or lower the signal. The method in brief:
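Human vascular endothelial cells (umbilical vein) in the 3C system; IL-8 level detected by ELISA at 24 h post-dose, with DMSO as baseline.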

The target of assay [10] is human RAR-related Orphan Receptor gamma (RORg), RORC (gene 6097) (UniProt P51449). In words: ATG_RORg_TRANS: Attagene TRANS-FACTORIAL HepG2 Assay for human RAR-related Orphan Receptor gamma (RORg) (AID 2283011; active means hit-call score of the fitted dose curve at least 0.9, where 1 is the maximum). The method in brief:
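Activity is scored as increase in GAL4-UAS reporter mRNA over DMSO, detected by fluorescent RT-PCR and capillary electrophoresis in HepG2 cells transiently expressing a RORg-Gal4 chimera, 24 h after dosing.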

SMILES strings stand for the structures. Values joined by “and” are separate entries in the source; they are usually repeats but may differ in a detail not shown here. Identical values can stand only once. Results filed as inconclusive are left out. Some structures have more than one record in an assay (separate samples or runs), and their calls can disagree. Active and inactive are the calls of the source. How the source made its calls, unless noted: active means hit-call score of the fitted dose curve at least 0.9, where 1 is the maximum; inactive means score below 0.9.

Sequence of human RAR-related Orphan Receptor gamma (RORg), RORC (gene 6097) (P51449 whole entry, looked up, the tested form may be a part): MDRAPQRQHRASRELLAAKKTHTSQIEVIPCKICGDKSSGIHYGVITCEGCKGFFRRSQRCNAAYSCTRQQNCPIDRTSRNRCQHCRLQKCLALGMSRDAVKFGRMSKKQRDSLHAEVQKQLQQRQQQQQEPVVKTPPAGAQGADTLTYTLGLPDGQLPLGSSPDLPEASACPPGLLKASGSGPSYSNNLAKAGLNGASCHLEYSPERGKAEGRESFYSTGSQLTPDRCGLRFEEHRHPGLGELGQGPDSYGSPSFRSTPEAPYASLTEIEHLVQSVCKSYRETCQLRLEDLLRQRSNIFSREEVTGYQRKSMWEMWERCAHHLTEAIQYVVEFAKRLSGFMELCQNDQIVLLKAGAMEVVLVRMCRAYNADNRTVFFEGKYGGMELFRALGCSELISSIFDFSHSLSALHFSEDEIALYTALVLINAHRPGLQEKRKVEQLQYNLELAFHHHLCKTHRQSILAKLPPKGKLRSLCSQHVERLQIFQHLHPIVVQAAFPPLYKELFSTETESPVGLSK
Sequence of human Thyroid Receptor alpha (THRa1), THRA (gene 7067) (P10827 whole entry, looked up, the tested form may be a part): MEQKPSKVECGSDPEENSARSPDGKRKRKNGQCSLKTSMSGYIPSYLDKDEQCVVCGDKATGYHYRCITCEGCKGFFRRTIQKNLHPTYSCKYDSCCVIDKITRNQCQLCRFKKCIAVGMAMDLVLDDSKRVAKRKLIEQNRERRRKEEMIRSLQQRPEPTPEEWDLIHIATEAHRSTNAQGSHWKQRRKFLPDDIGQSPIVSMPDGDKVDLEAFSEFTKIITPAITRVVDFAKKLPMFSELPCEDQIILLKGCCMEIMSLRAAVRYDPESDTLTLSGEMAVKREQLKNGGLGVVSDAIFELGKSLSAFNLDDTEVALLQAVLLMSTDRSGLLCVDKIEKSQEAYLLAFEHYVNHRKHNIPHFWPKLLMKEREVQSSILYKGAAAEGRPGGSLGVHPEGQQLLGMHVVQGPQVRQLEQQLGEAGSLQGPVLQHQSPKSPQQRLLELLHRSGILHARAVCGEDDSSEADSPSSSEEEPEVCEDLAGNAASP
Sequence of human Retinoid X Receptor beta (RXRb), RXRB (gene 6257) (P28702 whole entry, looked up): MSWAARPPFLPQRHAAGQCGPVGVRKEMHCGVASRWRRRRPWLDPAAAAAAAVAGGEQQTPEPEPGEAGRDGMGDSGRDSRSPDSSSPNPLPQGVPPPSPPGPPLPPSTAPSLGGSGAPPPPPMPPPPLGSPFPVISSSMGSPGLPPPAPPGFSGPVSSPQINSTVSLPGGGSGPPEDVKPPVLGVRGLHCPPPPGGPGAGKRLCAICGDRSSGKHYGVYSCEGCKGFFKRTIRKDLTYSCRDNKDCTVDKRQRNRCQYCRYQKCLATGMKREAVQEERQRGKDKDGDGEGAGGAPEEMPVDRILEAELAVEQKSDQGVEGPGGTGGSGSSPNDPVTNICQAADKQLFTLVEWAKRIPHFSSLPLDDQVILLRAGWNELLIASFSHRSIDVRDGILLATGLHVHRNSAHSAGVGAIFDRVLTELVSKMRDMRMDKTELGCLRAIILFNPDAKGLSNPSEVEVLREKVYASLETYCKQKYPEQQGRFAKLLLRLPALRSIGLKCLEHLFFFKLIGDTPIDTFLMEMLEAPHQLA
Sequence of E-selectin (Homo sapiens) (P16581 whole entry, looked up): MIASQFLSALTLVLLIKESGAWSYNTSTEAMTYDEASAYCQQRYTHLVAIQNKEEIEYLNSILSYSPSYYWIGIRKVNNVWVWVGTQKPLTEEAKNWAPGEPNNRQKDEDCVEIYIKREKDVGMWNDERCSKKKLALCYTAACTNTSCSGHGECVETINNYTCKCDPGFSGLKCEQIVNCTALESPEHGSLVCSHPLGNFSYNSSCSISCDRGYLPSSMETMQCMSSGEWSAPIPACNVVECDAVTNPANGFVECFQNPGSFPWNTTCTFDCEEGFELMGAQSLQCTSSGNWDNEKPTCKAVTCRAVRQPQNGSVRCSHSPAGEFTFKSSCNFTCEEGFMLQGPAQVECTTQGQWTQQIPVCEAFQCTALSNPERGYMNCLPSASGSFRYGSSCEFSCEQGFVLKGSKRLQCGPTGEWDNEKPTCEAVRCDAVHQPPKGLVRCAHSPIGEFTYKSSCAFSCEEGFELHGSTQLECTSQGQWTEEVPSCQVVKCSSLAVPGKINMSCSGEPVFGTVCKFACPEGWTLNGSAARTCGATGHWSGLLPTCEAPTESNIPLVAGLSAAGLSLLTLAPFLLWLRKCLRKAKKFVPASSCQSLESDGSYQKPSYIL

The AC50 is the midpoint of the concentration-response curve, whichever way the signal moves. For the compound `CC(C)(c1ccccc1)c1ccc(O)cc1`, the call in [1] and in [3] was inactive. Further, the AC50 was 9.21 µM (active) [middle of 4 runs] in [2]; 34.7 µM (active) in [4]; 32.2 µM (active) in assay [5]; 39.3 µM (active) in assay [6]; 20 µM (active) in assay [7]; 39 µM (active) in assay [8]. Also, the AC50 in assay [9] was 35.6 µM (active).

For the compound `CCCN(CCC)N=O`, the call in [10], in assay [4], in assay [5], in assay [6], in assay [7] and in [8] was inactive. Further, the outcome in assay [9] was inactive.

As to `O=C(O)C(F)(F)C(F)(F)C(F)(F)C(F)(F)C(F)(F)C(F)(F)C(F)(F)C(F)(F)F`, the outcome in assay [10], in assay [1], in [3], in assay [4], in assay [6] and in [7] was inactive. For the same compound, the result in [8] and in assay [9] was inactive. In addition, the AC50 in assay [2] is 13.3 µM (active) and 41.1 µM (active) and 26.3 µM (active); in assay [5] it was 35 µM (active) and 49.9 µM (active) and 46.6 µM (active); in [6] it was 54.7 µM (active); in [8], 57.3 µM (active) and 55 µM (active).

On to `Cc1cc(-c2ccc(N)c(C)c2)ccc1N`, for which the outcome in [10], in assay [1], in [2], in assay [3], in assay [4] and in [5] was inactive. In addition, the result in [6], in [7], in assay [8] and in assay [9] was inactive.

For `CCC(C)(c1ccc(O)cc1)c1ccc(O)cc1`, the result in [10], in assay [1], in [2], in assay [3], in assay [4] and in [5] was inactive. Moreover, the AC50 in assay [2] is 9.02 µM (active) and 17.8 µM (active) and 19.6 µM (active); in assay [6] it was 20 µM (active); in assay [7], 10.7 µM (active); in [8], 24.7 µM (active); in assay [9], 22.9 µM (active).

`O=C(NC(=O)c1c(F)cccc1F)Nc1cc(Cl)c(OC(F)(F)C(F)F)c(Cl)c1`: the compound was called inactive in assay [1], in [2], in assay [3], in [4], in [5] and in assay [6]. For the same compound, the result in [7], in assay [8] and in [9] was inactive.

On to `O=C(O)C(F)(F)C(F)(F)C(F)(F)C(F)(F)C(F)(F)C(F)(F)C(F)(F)C(F)(F)C(F)(F)F`, for which the compound was called inactive in assay [10], in assay [1], in [3], in [4], in [7] and in [9]. For the same compound, the AC50 was 18.1 µM (active) and 13.4 µM (active) and 13.2 µM (active) in [2]; 53.8 µM (active) and 54.9 µM (active) in assay [4]; 18.5 µM (active) and 11.9 µM (active) and 13.4 µM (active) in [5]; 32.5 µM (active) and 54.6 µM (active) and 52.9 µM (active) in [6]; 48.2 µM (active) and 53.7 µM (active) in assay [7]; 33.2 µM (active) and 53.3 µM (active) and 56.7 µM (active) in [8]. Also, the AC50 in assay [9] is 53.6 µM (active) and 47 µM (active).

Turning to `Clc1ccc(Cl)cc1`, the compound was called inactive in [10], in [1], in [2], in assay [4], in assay [5] and in [6]. The result in assay [7], in assay [8] and in assay [9] was inactive.

For `ClC1=C(Cl)[C@]2(Cl)[C@@H]3[C@H]4C[C@H]([C@@H]5O[C@H]45)[C@@H]3[C@@]1(Cl)C2(Cl)Cl`, the call in assay [1], in assay [2], in [3], in assay [4], in assay [5] and in assay [6] was inactive. Moreover, the outcome in assay [9] was inactive. For the same compound, the AC50 in assay [7] is 5.75 µM (active); in [8], 7.35 µM (active).

`O=C(NC(=O)c1cc(F)c(F)cc1Cl)Nc1cc(F)ccc1N1CCC(C(=O)O)CC1`: the compound was called inactive in assay [10], in assay [4], in assay [5], in assay [6], in assay [7] and in [8]. Also, in assay [9], the outcome was inactive.

`CCCCCCCCCC[N+](C)(C)CCCCCCCCCC`: the compound was called inactive in assay [10] and in assay [3]. The AC50 in assay [4] is 4.77 µM (active); in assay [5], 7.76 µM (active); in [6], 3.59 µM (active); in assay [7], 3.16 µM (active); in [8] it was 2.22 µM (active); in assay [9], 4.54 µM (active).

As to `C[C@]12CCC(=O)C=C1CC[C@@H]1[C@@H]2CC[C@@]2(C)[C@H]1CC[C@]2(C)O`, the compound was called inactive in assay [10], in assay [1], in assay [2], in assay [3], in assay [4] and in [5]. Besides, the result in assay [6], in assay [7], in assay [8] and in assay [9] was inactive.

`Oc1c(Cl)c(Cl)c(Cl)c(Cl)c1Cl`: the outcome in assay [1], in assay [2], in [3], in [7] and in assay [9] was inactive. For the same compound, the AC50 was 14 µM (active) and 10.8 µM (active) in [4]; 13.8 µM (active) and 21.4 µM (active) in assay [5]; 13.7 µM (active) in assay [6]; 7.96 µM (active) in assay [7]; 14.7 µM (active) and 13.5 µM (active) in assay [8]; 20 µM (active) in [9].

In the case of `Cc1cc(O)ccc1Cl`, the compound was classed as inactive in assay [10], in assay [1], in assay [2], in assay [3], in assay [4] and in assay [5]. Further, the result in assay [6], in [7], in [8] and in [9] was inactive.
